Compound activity: PubChem, National Center for Advancing Translational Sciences (NCATS)
Menin-MLL FL inh: inhibitors of human menin-MLL interaction, wild-type MLL peptide; AID 1766; 290,000 tested, under 10 active; Fluorescence polarization, fluorescein-MLL peptide displacement from menin; FP activity change, % at 61.4 µM; active = well fitted curve in the direction sought with a large enough effect in the polarisation, not every such curve was filed as active; inconclusive = small, poorly fitted or top-dose-only effect, or effect the other way, or a change in a side signal; inactive = no such curve, though single readings can be large or run the other way; the % refers to the polarisation
KCNH2 3.1 block: inhibitors of human KCNH2 3.1 potassium channel isoform; activity change, % (tested at about 1.8 µM); actives 0.95% (n = 340,000); U2OS KCNH2 3.1, thallium flux FluxOr; stronger effect = lower value; AID 720553;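 active = maximum activity change below -70%; inconclusive = maximum activity change from -70% to -50%; inactive = maximum activity change above -50%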;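 note: thallium influx rate constant from kinetic fluorescence after stimulation buffer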
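We transduce U2OS cells with the mutant 3.1 virus, culture them overnight, load FluxOr with Red40 quencher for 45 min, then add stimulation buffer and read kinetically for 2 min to derive a normalized rate constant.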
Menin MLL FP TR: displaces Texas Red mutant MLL peptide from human menin; AID 1768; actives 0.23% (n = 270,000); O00255; Menin + Texas Red MLL mutant peptide, fluorescence polarization; Potency, µM (highest dose often 61.6 µM), hits mostly inhibitors; active = well fitted inhibition curve with a large enough effect in the polarisation, with a control signal flat, not every such curve was filed as active; inconclusive = small, poorly fitted or top-dose-only effect, or effect the other way, or a change in a side signal; inactive = no such curve, though single readings can be large or run the other way; the % refers to the polarisation
Target sequence (O00255 whole entry, looked up): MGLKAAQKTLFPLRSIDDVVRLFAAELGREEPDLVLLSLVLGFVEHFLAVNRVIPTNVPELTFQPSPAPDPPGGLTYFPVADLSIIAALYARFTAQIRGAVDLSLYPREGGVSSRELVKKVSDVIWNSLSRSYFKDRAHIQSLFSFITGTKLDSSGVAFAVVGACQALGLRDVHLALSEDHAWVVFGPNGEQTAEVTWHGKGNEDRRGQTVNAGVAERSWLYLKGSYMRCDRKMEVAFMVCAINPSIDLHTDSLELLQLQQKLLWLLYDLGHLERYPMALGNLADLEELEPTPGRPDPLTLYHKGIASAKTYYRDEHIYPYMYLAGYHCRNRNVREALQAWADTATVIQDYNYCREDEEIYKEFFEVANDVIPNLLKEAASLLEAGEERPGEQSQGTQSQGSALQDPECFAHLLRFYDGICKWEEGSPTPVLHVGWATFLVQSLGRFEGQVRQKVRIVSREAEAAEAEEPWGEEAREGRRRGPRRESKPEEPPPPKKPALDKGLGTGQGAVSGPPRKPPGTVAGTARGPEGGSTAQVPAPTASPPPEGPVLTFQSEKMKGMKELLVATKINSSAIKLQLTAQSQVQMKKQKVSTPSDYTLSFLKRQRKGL
KCNH2 WT inh: KCNH2 (human, wildtype) channel inhibition; activity change, % at 1.84 µM; actives 0.37% (n = 340,000); U2OS, BacMam KCNH2, thallium flux FluxOr; stronger effect = lower value; AID 720551;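 active = maximum activity change below -70%; inconclusive = maximum activity change between -70% and -50%; inactive = maximum activity change above -50%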
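U2OS cells were transduced with wild-type KCNH2 virus (2.03 x 10^8 / mL) for 4 h at room temperature, then cultured overnight at 37 C. Thallium flux was read with FluxOr dye. Rate constants were normalized to DMSO controls.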
CXXC DNA block: inhibitors of human MLL CXXC domain-DNA interaction; Q03164; MLL-CXXC / FITC-HOXA9 DNA fluorescence polarization; Potency, µM (doses to about 115 µM), usual class: inhibitors; actives 0.037% (n = 290,000); AID 2662; active = well fitted inhibition curve with a large enough effect in the polarisation, with a control signal flat, not every such curve was filed as active; inconclusive = small, poorly fitted or top-dose-only effect, or effect the other way, or a change in a side signal; inactive = no such curve, though single readings can be large or run the other way; the % refers to the polarisation
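Fluorescence polarization: 7 uM MLL-CXXC (stock) preincubated 5 min with compounds, then 50 nM fluorescein-HOX-A9 DNA (stock) added; 30 min ambient. Buffer 50 mM Tris-HCl pH 7.5, 50 mM NaCl, 1 mM DTT, 0.05% BSA.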
Of the large screens only hits and unclear results are named; the others gave an inactive call. Shown are actives, neighbours in structure and some others; about 1.1% of the full set was active somewhere.

CSCC[C@H](NC(=O)[C@H](CC(C)C)NC(=O)CNC(=O)[C@@H]1CCCN1C(=O)[C@H](Cc1ccccc1)NC(=O)[C@H](Cc1ccccc1)NC(=O)[C@H](CC(=O)O)NC(=O)[C@H](Cc1cnc[nH]1)NC(=O)[C@H](CCSC)NC(=O)[C@@H](N)CC(=O)O)C(N)=O	Menin-MLL FL inh inconclusive (no result: KCNH2 3.1 block, KCNH2 WT inh, CXXC DNA block)
O=C(c1ccco1)N1CCN(S(=O)(=O)c2ccc(S(=O)(=O)NC3CC3)cc2)CC1	KCNH2 3.1 block -82.8
O=C(CN1CCN(CC(=O)Nc2ccccc2Cl)CC1)Nc1ccc(F)c(F)c1	KCNH2 3.1 block -110.9, KCNH2 WT inh inconclusive
O=C(Nc1ccc(CN2CCCCC2)cc1)Nc1ccc(Br)cc1Cl	KCNH2 3.1 block -109.8, Menin MLL FP TR inconclusive, KCNH2 WT inh inconclusive
COc1ccc(NC(=O)/C=C/c2ccccc2)c([N+](=O)[O-])c1	none
Cc1ccc(Cn2c(=N)c(C(=O)NC3CCCCC3)cc3c(=O)n4ccccc4nc32)cc1	none (no result: Menin-MLL FL inh, Menin MLL FP TR)
CN1c2ccccc2C(=O)N2CCc3c([nH]c4ccccc34)C21 (stereo not drawn)	none (no result: KCNH2 3.1 block, KCNH2 WT inh, CXXC DNA block)
CCN(CC)CCNCC(O)(c1ccc(Cl)cc1)c1ccc(Cl)cc1	KCNH2 3.1 block -91, Menin MLL FP TR inconclusive, KCNH2 WT inh inconclusive
CN(C)S(=O)(=O)c1cccc(CSCc2cccc(S(=O)(=O)N(C)C)c2)c1	none
CSc1ccc(CN2CCC(n3nccc3NC(=O)c3ccccc3C)CC2)cc1	KCNH2 3.1 block -123, KCNH2 WT inh -126
c1ccc(N2CCN(c3ccccc3)C2c2cccs2)cc1	KCNH2 WT inh -132.5
CCOc1cc(OCC)cc(C(=O)NCc2ccco2)c1	none
CC(=O)N(C)/C=C1\Sc2ccccc2C1=O	Menin MLL FP TR inconclusive
C[C@@H](c1ccccc1)N1C(=O)[C@H]2[C@H]3[C@H](O)[C@H](O)C/C(=N/OCc4ccccc4)[C@H]3CC[C@@H]2C1=O	none (no result: KCNH2 3.1 block, KCNH2 WT inh, CXXC DNA block)
COc1cc(NC(=O)CNC(=O)Cn2cnc3sc(C)c(C)c3c2=O)cc(OC)c1OC	none (no result: Menin-MLL FL inh, Menin MLL FP TR, CXXC DNA block)
COc1cccc(COC(=O)c2nn(-c3ccccc3)nc2N)c1	KCNH2 WT inh -184 (no result: KCNH2 3.1 block)
CCCCCCCOC(=O)C[N+](C)(C)CCOC1CC2CCC1(C)C2(C)C (stereo not drawn)	none (no result: KCNH2 3.1 block)
Cc1ccnc(NC(=O)CNC(=O)c2ccccc2Br)c1	KCNH2 WT inh -71 (no result: Menin-MLL FL inh, Menin MLL FP TR)
c1ccc2c3c([nH]c2c1)C(C1CCCCC1)N(Cc1ncc[nH]1)CC3 (stereo not drawn)	none (no result: KCNH2 3.1 block)
C(=N\N=C\c1cccs1)/c1cccs1	none
COc1cccc(CC2(CO)CCCN(Cc3ccc(OC)c(C)c3OC)C2)c1 (stereo not drawn)	KCNH2 3.1 block -113, Menin MLL FP TR inconclusive, KCNH2 WT inh -79
CSc1nc2ccccc2n1Cc1c(Cl)cccc1Cl	KCNH2 3.1 block -186
Cc1ccc(N2CCN(/N=C/c3c(C)nn(-c4ccccc4)c3Cl)CC2)cc1	KCNH2 3.1 block -90 (no result: KCNH2 WT inh)
CN(C)CCCNC(=O)/C(=C\C=C\c1ccccc1)NC(=O)c1ccc([N+](=O)[O-])cc1	KCNH2 3.1 block -99, KCNH2 WT inh -72 (no result: Menin MLL FP TR)
COc1ccc(CC(=O)OCC(=O)c2ccc[nH]2)cc1	KCNH2 WT inh -284.3 (no result: Menin-MLL FL inh, Menin MLL FP TR, CXXC DNA block)
Cc1ccc(NC(=O)CN2CCN(Cc3ccccc3)CC2)c(Br)c1	KCNH2 3.1 block -87, Menin MLL FP TR inconclusive
O=C(Cc1ccc(F)cc1)NC1CCCCCC1	KCNH2 3.1 block -87
COC(=O)c1ccc(CNC(=O)c2ccc(COc3ccccc3)cc2)cc1	Menin MLL FP TR 28µM
CCCCCC(=O)N1CC2(CC(c3cccc(NC(=O)COc4ccc(Cl)cc4)c3)=NO2)C[C@@H]1C(N)=O (stereo partly drawn)	KCNH2 3.1 block -74.4, KCNH2 WT inh -90.9 (no result: Menin MLL FP TR)
COc1ccc2c(c1)OC(C)(C)C(c1ccccc1)C2c1ccc(OCCN2CCCC2)cc1 (stereo not drawn)	none (no result: KCNH2 3.1 block, KCNH2 WT inh)
COc1ccc(CNc2nc(-c3cccnc3)nn2S(C)(=O)=O)cc1	KCNH2 3.1 block -76
O=C(CN1C(=O)NC2(CCCCC2)C1=O)Nc1ccccc1N1CCCCC1	none (no result: Menin-MLL FL inh, Menin MLL FP TR, CXXC DNA block)
S=c1nc(Cc2ccccc2)[nH]c2ccccc12	none
N=c1c2c(n(Cc3ccc(Br)cc3)c3c1CCC3)CCCC2	KCNH2 3.1 block -78
COC(=O)CC(c1ccc(OC)c(OC)c1)c1ccc(OC)c(OC)c1	KCNH2 WT inh -212
C=CCNC(=O)/C(=C\c1ccc(OC)cc1)NC(=O)c1ccc([N+](=O)[O-])cc1	none
COC(=O)[C@@H]1CC[C@H](C)[C@@H](c2ccc(C)cc2)N1C(=O)c1ccc(/C=N\O[C@@H](C)CN2CCCc3nc(C)c(C)cc32)cc1	none (no result: KCNH2 3.1 block, KCNH2 WT inh, CXXC DNA block)
CCOC(=O)C1(Cc2ccccc2C(F)(F)F)CCN(C(C)CCn2cccn2)CC1 (stereo not drawn)	KCNH2 3.1 block -85
O=[N+]([O-])c1ccc(OCC(O)CN(C2CCCCC2)C2CCCCC2)cc1 (stereo not drawn)	KCNH2 3.1 block -106, KCNH2 WT inh -70
CCNc1ncc2nc(-c3ccc(Cl)cc3)c(=O)n(CCC#N)c2n1	none (no result: KCNH2 3.1 block, KCNH2 WT inh, CXXC DNA block)
COc1cc(CNCCc2c[nH]c3ccccc23)ccc1OCc1ccc(F)cc1	KCNH2 3.1 block -88, CXXC DNA block inconclusive
COc1ccc2c(CC(=O)OCC(=O)N(C)c3c(N)n(Cc4ccccc4)c(=O)[nH]c3=O)coc2c1	none (no result: Menin-MLL FL inh, Menin MLL FP TR, CXXC DNA block)
Cc1ccc(-n2[nH]c(C)c(C=Nc3ccc(S(=O)(=O)Nc4nccs4)cc3)c2=O)c(C)c1	none (no result: KCNH2 3.1 block, KCNH2 WT inh)
COc1cccc(CC2(CO)CCCN(Cc3ccccc3Cl)C2)c1 (stereo not drawn)	none
COC(=O)[C@H](CC(C)C)NC(=O)N1CCCCC1	KCNH2 3.1 block -126 (no result: Menin MLL FP TR)
CCCCOC(=O)c1ccc(NC(=O)c2c(N)n(C)c(=O)[nH]c2=O)cc1	none (no result: Menin-MLL FL inh, Menin MLL FP TR, CXXC DNA block)
O=C(C1CCCCC1)N1CCC(c2nc3ccccc3[nH]2)CC1	KCNH2 3.1 block -90
CCCCN(C(=O)C1CC(=O)N(c2ccc3c(c2)OCCO3)C1)c1c(N)n(CC(C)C)c(=O)[nH]c1=O (stereo not drawn)	KCNH2 3.1 block -192, KCNH2 WT inh -152 (no result: Menin-MLL FL inh, Menin MLL FP TR, CXXC DNA block)
CCOc1cc(S(=O)(=O)N2CC=C(c3ccc(F)cc3)CC2)c(OCC)cc1-n1cnnn1	KCNH2 3.1 block -82.4, KCNH2 WT inh -101.6
CCOC(=O)c1c(C)[nH]c(C(=O)N/N=C\c2ccccc2O)c1C	none
CC(C)C(NC(=O)c1c(F)cccc1F)C(=O)NCCc1ccc(S(N)(=O)=O)cc1 (stereo not drawn)	none
O=C(c1ccc(-n2cccc2)cc1)N1CCN(Cc2ccccc2)CC1	KCNH2 3.1 block inconclusive, Menin MLL FP TR inconclusive, KCNH2 WT inh -73
